Active and inactive are the calls of the source.
What was measured:
[1] = system: Plasmodium falciparum Sir2 (PF13_0152, Sir2A); assay: pfSir2 binders on small-molecule microarrays, primary screen, biochemical, small-molecule microarray, 635 nm fluorescence (AID 1098); conditions: small-molecule microarray binding, fluorescence 635 nm; higher = more signal;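 further: score merges spot fluorescence intensity with its signal-to-noise ratio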
[2] = small-molecule microarray binders of probe aDKK1, primary screen, biochemical, biotinylated probe, 635/667 nm fluorescence (AID 1099); conditions: higher = more signal;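 further: score merges 667nm spot fluorescence with signal to noise across triplicate slides; reference of the scale not given here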
[3] = small-molecule microarray binders of probe aCHRDL2, primary screen, biochemical, biotinylated probe, 635/667 nm fluorescence (AID 1100); conditions: higher = more signal
[4] = splicing luciferase reporter signal modulators, primary screen, spliceosome inhibition project, cell-based, HEK293, splice +/- reporter (AID 1101); conditions: luminescence, 24 h, higher = more signal, called active from +8 up or from −8 down;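 further: HEK293 cells carrying a splicing-competent luciferase reporter gene; test concentration not given here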
[5] = molecular target: Fibroblast growth factor 10 (Homo sapiens) (UniProt O15520); assay: FGF10 binders on small-molecule microarrays, primary screen, biochemical, small-molecule microarray, 635 nm fluorescence (AID 1102); conditions: FGF10 binding, fluorescence 635 nm, higher = more signal
[6] = system: glycogen synthase kinase-3 (GSK3A per assay name; protocol says GSK3B); assay: GSK3 binders on small-molecule microarrays, primary screen, biochemical, small-molecule microarray, 635 nm fluorescence, GSK3A (AID 1103); conditions: small-molecule microarray binding, fluorescence 635 nm; higher = more signal; further: the record names both GSK3A and GSK3B
[7] = molecular target: Epidermal growth factor receptor (Homo sapiens) (UniProt P00533); assay: EGFR binders on small-molecule microarrays, primary screen, biochemical, small-molecule microarray, 635 nm fluorescence (AID 1104); conditions: EGFR binding, higher = more signal;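 further: score merges 667 nm emission intensity with spot signal to noise over triplicate slides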
[8] = molecular target: Follistatin-related protein 3 (Homo sapiens) (UniProt O95633); assay: FSTL3 binders on small-molecule microarrays, primary screen, biochemical, small-molecule microarray, 635 nm fluorescence (AID 1105); conditions: FSTL3 binding, higher = more signal;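 further: score merges emission near 667 nm and signal to noise per printed spot across three slides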
[9] = molecular target: Dickkopf-related protein 1 (Homo sapiens) (UniProt O94907); assay: DKK1 binders on small-molecule microarrays, primary screen, biochemical, small-molecule microarray, 635 nm fluorescence scan (AID 1106); conditions: DKK1 binding, higher = more signal;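 further: score merges emission near 667 nm with signal to noise over three replicate slides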
[10] = system: Inhibin beta A chain (activin A); assay: INHBA (activin A) binders on microarrays, primary screen, biochemical, small-molecule microarray, 635 nm fluorescence scan (AID 1107); conditions: small-molecule microarray binding, higher = more signal;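 further: mouse activin A protein probed at 4.33 µg/mL on printed slides; score merges bound-protein fluorescence near 667 nm with spot signal-to-noise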

Chain of Dickkopf-related protein 1 (Homo sapiens) (O94907 whole entry, looked up): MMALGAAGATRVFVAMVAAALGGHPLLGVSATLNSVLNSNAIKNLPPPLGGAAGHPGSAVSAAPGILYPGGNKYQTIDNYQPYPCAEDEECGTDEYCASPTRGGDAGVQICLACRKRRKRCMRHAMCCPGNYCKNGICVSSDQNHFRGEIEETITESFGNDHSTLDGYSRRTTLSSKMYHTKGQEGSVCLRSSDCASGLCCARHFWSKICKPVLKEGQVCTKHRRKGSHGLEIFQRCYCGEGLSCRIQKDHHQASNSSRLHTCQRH
Chain of Fibroblast growth factor 10 (Homo sapiens) (O15520 whole entry, looked up): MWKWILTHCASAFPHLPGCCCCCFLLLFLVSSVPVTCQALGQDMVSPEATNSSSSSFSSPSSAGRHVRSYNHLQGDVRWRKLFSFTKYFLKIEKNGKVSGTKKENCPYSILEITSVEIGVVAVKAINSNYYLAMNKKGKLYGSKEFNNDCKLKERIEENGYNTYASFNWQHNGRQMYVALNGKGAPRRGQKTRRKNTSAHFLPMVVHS
Chain of Follistatin-related protein 3 (Homo sapiens) (O95633 whole entry, looked up): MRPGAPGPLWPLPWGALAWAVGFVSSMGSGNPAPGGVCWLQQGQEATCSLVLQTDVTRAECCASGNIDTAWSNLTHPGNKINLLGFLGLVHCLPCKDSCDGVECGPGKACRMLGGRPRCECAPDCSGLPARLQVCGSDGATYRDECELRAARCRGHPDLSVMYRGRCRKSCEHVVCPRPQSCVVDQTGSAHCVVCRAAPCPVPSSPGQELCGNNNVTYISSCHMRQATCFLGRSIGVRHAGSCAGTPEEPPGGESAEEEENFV
Chain of Epidermal growth factor receptor (Homo sapiens) (P00533 whole entry, looked up): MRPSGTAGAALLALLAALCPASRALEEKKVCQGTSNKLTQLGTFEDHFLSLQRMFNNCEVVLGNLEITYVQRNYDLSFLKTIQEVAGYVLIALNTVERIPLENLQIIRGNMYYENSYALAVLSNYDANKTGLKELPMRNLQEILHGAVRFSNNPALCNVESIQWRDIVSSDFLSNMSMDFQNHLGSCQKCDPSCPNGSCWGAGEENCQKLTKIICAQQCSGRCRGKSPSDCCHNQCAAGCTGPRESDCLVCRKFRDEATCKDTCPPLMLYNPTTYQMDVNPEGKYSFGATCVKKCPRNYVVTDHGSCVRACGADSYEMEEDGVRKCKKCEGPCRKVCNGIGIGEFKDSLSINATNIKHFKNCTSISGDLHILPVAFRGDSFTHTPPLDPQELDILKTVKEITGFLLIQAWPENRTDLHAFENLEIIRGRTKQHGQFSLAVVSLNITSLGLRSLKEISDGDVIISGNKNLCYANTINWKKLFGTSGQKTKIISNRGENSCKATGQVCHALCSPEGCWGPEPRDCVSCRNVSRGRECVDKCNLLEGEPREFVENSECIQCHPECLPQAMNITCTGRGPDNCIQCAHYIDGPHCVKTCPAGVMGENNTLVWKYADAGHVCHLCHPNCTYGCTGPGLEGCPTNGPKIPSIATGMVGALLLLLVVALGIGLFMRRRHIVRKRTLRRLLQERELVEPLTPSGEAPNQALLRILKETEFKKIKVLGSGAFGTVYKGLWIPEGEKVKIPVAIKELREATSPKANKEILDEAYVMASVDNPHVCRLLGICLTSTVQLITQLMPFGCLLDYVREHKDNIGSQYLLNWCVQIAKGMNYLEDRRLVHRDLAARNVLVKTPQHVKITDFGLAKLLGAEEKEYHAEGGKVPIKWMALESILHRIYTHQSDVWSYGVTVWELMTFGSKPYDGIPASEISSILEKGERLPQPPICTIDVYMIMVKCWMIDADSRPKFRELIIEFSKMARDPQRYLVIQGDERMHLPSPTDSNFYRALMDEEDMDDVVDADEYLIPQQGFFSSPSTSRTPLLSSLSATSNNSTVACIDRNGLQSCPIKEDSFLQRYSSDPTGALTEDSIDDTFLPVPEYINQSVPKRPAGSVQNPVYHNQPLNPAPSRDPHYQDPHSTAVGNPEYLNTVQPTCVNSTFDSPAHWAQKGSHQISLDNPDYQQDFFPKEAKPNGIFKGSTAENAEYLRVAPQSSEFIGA

| Compound | composite z-score [1] | composite z-score [2] | composite z-score [3] | z-score [4] | composite z-score [5] | composite z-score [6] | composite z-score [7] | composite z-score [8] | composite z-score [9] | composite z-score [10] |
| --- | --- | --- | --- | --- | --- | --- | --- | --- | --- | --- |
| CCOC(=O)C[C@H]1[C@H](OC(=O)c2ccccc2-c2ccccc2)[C@@H](NC(=O)c2ccc(-c3ccccc3)cc2)c2cc(OCCCO)ccc2N1C(=O)c1ccc2ccccc2n1 | 0.533 | -0.293 | -0.0904 | 0.224 (inactive) | 0.948 | 0.749 | 0.247 | 0.749 | 0.204 | 0.392 |
| COc1ccc([Si](C)(C)[C@@H]2[C@@H](CCn3cc([C@H](O)c4ccccc4)nn3)O[C@]3(C(=O)N(Cc4ccc(N5CCC5=O)cc4)c4ccccc43)[C@H]2C)cc1 | 0.453 | -0.213 | -0.0321 | -0.619 (inactive) | 0.137 | -0.364 | -0.167 | -0.0461 | 0.135 | 0.632 |
| OCCCC1=CC(c2ccc(CN3CCCC3)cc2)N(Cc2sc3ccccc3c2Cl)CC1 (stereo not given) | 1.39 | 0.14 | 0.504 | -1.07 (inactive) | 1.03 | 1.3 | 0.62 | 0.854 | 0.771 | 1.41 |
| COc1ccccc1CN1C(=O)c2ccccc2[C@@]2(Cc3ccccc3N(CC(F)(F)F)C2=O)[C@@H]1c1ccc(CO)cc1 | 0.144 | -0.435 | -0.167 | 1.49 (inactive) | 0.507 | 0.524 | 0.414 | 0.614 | 0.564 | 1.03 |
| NC(N)=NCCCn1cc(CNC(=O)[C@@H](N)Cc2ccccc2)nn1 | 1.23 | 0.174 | 0.34 | 0.292 (inactive) | 0.697 | 0.0853 | -0.38 | 1.36 | 0.0571 | 0.9 |
| COC(=O)[C@@]1(Cc2ccccc2)[C@@H]2C(=CC(=O)[C@H]2CC(=O)C(=O)N(C)C)CN1C(=O)c1ccccc1 | 0.971 | 1.08 | 1.17 | 2.93 (inactive) | 0.473 | 0.982 | 0.159 | 0.471 | -0.465 | 1.25 |
| [N-]=[N+]=NCc1ccccc1C[C@@]1(C(=O)NCc2ccccc2)N=C(c2ccc(OCCCO)cc2)O[C@@H]1c1ccccc1N=[N+]=[N-] | -0.108 | 0.559 | 1.13 | -0.758 (inactive) | 0.894 | 1.21 | -0.475 | -0.206 | -0.666 | 0.376 |
| O=C1c2ccccc2[C@](Cc2ccccc2I)(C(=O)NCC(F)(F)F)[C@H](c2ccc(CO)cc2)N1C1CCCCC1 | 1.6 | 0.663 | 0.821 | 1.47 (inactive) | 1.04 | 0.884 | 0.109 | 0.66 | -0.239 | 0.82 |
| O=C1O[C@H](c2ccccc2)[C@H](c2ccccc2)N2[C@H]1[C@@H](C(=O)Nc1nc3ccccc3s1)[C@]1(C(=O)Nc3ccc(C#CCCO)cc31)[C@H]2c1ccc(O)cc1 | 0.915 | 0.39 | 0.673 | -0.285 (inactive) | 0.929 | 0.88 | 0.591 | 0.763 | 0.198 | 0.635 |
| CCOC(=O)C[C@H]1[C@H](OC(=O)c2cc3ccccc3oc2=O)[C@@H](NC(=O)c2ccc(-c3ccccc3)cc2)c2cc(OCCCO)ccc2N1C(=O)c1ccccc1 | 1.17 | -0.24 | -0.466 | -1.38 (inactive) | 1.02 | 1.04 | 0.613 | 1.05 | 1.22 | 0.479 |
| C=C(C)c1cc2c(c(CCCCCC)n1)[Si](C(C)C)(C(C)C)OC2 | -0.491 | -0.304 | 0.149 | -0.392 (inactive) | -1.04 | -1.18 | -1.01 | -1.24 | -1.31 | 0.138 |
| CC(C)[Si](C#CCCCC#N)(O[C@H](c1ccccc1)c1cn([C@H](CO)Cc2ccccc2)nn1)C(C)C | 0.726 | -0.151 | 0.138 | -0.401 (inactive) | 0.61 | 0.709 | 0.52 | 1.36 | 0.598 | 0.0469 |
| O=C1O[C@H](c2ccccc2)[C@H](c2ccccc2)N2[C@H]1[C@@H](C(=O)NC[C@H](O)c1ccccc1)[C@]1(C(=O)Nc3ccc(C#CCCO)cc31)[C@H]2c1ccc(OCCO)cc1 | 1.58 | 0.222 | 0.0751 | 0.613 (inactive) | 0.575 | 0.739 | 0.037 | 0.701 | 0.264 | 0.503 |
| Cn1cccc1C(O)C1C=CC2C(=O)NC(=O)C2N1Nc1ccc(Cl)cc1Cl (stereo not given) | 1.21 | 1.3 | 1.33 | 1.08 (inactive) | 0.914 | 0.593 | 0.295 | 1.34 | -0.43 | 0.657 |
| COCCOC(=O)N1C(=O)[C@@]2(c3cc(C#CC4=CCCCC4)ccc31)[C@H](c1ccc(OCCO)cc1)N1[C@H](c3ccccc3)[C@H](c3ccccc3)OC(=O)[C@H]1[C@@H]2C(=O)NC[C@H](O)c1ccccc1 | 1.44 | 0.677 | 0.696 | -0.228 (inactive) | 1.35 | 1.31 | 0.933 | 1.49 | 1.32 | 1.29 |
| COCCOC(=O)N1C(=O)[C@@]2(c3cc(C#CCNC(N)=O)ccc31)[C@H](C(=O)N1CCc3cc(OC)c(OC)cc3C1)[C@H]1C(=O)O[C@H](c3ccccc3)[C@H](c3ccccc3)N1[C@@H]2c1ccccc1OCCO | 1.26 | 0.073 | 0.315 | 0.0466 (inactive) | 1.41 | 1.14 | 0.873 | 1.14 | 0.246 | 0.586 |
| CCOC(=O)c1ccc(NC(=O)O[C@H]2[C@H](OC(=O)Nc3ccc4c(c3)OCO4)[C@H](OC(=O)Nc3ccc4c(c3)OCO4)[C@@H](OC)O[C@@H]2CO)cc1 | 1.56 | 0.901 | 0.944 | 0.646 (inactive) | 1.33 | 1.33 | 0.517 | 1.39 | 1 | 0.673 |
| C=CCN1C(=O)[C@@]2(O[C@@H](CCn3cc([C@H](O)c4ccccc4)nn3)[C@H]([Si](C)(C)c3ccc(OC)cc3)[C@H]2C)c2cc(N3CCC3=O)ccc21 | 1.43 | 0.0289 | 0.257 | -0.429 (inactive) | 0.216 | -0.0371 | -0.0844 | -0.296 | -0.0607 | 0.289 |
| NC(=O)N1C(=O)C2C(C1=O)C1C=C(CCCO)C2C(c2cccs2)N1Cc1cccc(OC(F)(F)F)c1 (stereo not given) | 1.41 | -0.0349 | -0.123 | 0.23 (inactive) | 0.493 | 0.177 | 0.121 | 0.211 | -0.184 | 0.944 |
| COC(=O)c1c(CC[C@@H](CO)NC(=O)N[C@H](Cn2cc(C3(O)CCCCC3)nn2)C(C)C)oc(C(C)=O)c1C(=O)OC | 0.997 | -0.0398 | -0.446 | -1.66 (inactive) | 1.07 | 0.859 | 0.557 | 1.1 | 0.788 | 0.368 |
| COc1cc2c(cc1O)C(C)N(Cc1ccc([N+](=O)[O-])o1)CC2 (stereo not given) | 1.38 | 0.749 | 0.879 | 0.286 (inactive) | 0.675 | 0.899 | -0.459 | 0.574 | -0.0673 | 1.31 |
| C=CCC(OC(C)=O)[C@@H]1[C@@H](N(Cc2ccc(-c3cccc(C(F)(F)F)c3)o2)C(=O)c2ccc(C)cc2)c2cc(OCCCO)ccc2N1C(=O)c1ccc2ccccc2c1 (stereo not given in full) | 0.178 | -0.149 | 0.155 | -0.619 (inactive) | 0.298 | -0.461 | -0.0161 | 0.443 | 0.217 | 1.01 |
| COCCCNC(=O)[C@@]1(Cc2ccccc2CN=[N+]=[N-])N=C(c2ccc(OCCCO)cc2)O[C@H]1c1ccccc1 | 1.06 | 0.432 | 0.825 | -0.645 (inactive) | 1.31 | 0.235 | -0.331 | 0.561 | -0.497 | 0.31 |
| O=C1N(Cc2ccccc2)Cc2ccccc2[C@@H]2OC(c3ccc(OCCCO)cc3)=N[C@]12CCS(=O)(=O)c1ccccc1 | 0.596 | -0.0422 | 1.05 | 0.0631 (inactive) | 1.04 | 0.309 | 0.607 | 0.291 | -0.222 | 0.772 |
| COC(=O)[C@@]1(Cc2ccccc2)[C@H]2c3cc(C(=O)N(C)C)n(Cc4c(CO)[nH]cc(C)c4=O)c3C[C@H]2CN1C(=O)c1ccccc1 | 0.42 | 0.183 | 0.528 | 1.06 (inactive) | 0.422 | -0.0088 | -0.0555 | -0.237 | -0.296 | 1.1 |
| CCCCCCCCCCC(O)C1C=CC2C(=O)N(C)C(=O)C2N1NC(=O)OC(C)(C)C (stereo not given) | 0.18 | -0.0906 | 0.0331 | 11.3 (active) | -0.737 | 0.386 | -0.0167 | -0.112 | -0.145 | 0.417 |
| CC(C)(C)OC(=O)CC[C@@]1(C(=O)NCc2ccccc2)N=C(c2ccc(OCCCO)cc2)O[C@@H]1c1ccccc1N=[N+]=[N-] | 0.71 | 1.03 | 1.29 | -1.18 (inactive) | 1.39 | 1.18 | 0.373 | 1.26 | 0.0295 | 0.795 |
| CC(C)C[C@@H]1NC(=O)[C@@H]2C[C@H](C(=O)NCCCCCN)[C@H](c3ccc(O)cc3)N2C1=O | 0.311 | 0.283 | 0.403 | 0.103 (inactive) | 0.843 | 1.31 | 0.0233 | 1.26 | 0.93 | 0.585 |
| CN(C)c1ccc(C(O)C2C=CC3C(=O)N(c4ccccc4)C(=O)C3N2Nc2ccc([N+](=O)[O-])cc2)cc1 (stereo not given) | 1.53 | 0.604 | 1.16 | -0.0025 (inactive) | 0.704 | 1.29 | 0.332 | 0.974 | -0.204 | 1.4 |

— PubChem BioAssay
